Inconclusive results are not listed. Active and inactive are the calls of the source. Calls follow the shape of the dose curve; as a rule, active = well fitted curve in the direction sought with a large enough effect; inconclusive = small, poorly fitted or top-dose-only effect, or another doubt; inactive = no such curve, though single readings can be large; an effect the other way counts as inactive or inconclusive.
Key:
[1] = biological target: Glutathione peroxidase 1 (Homo sapiens) (UniProt P07203); experiment: Primary qHTS Assay for Inhibitors of Recombinant Selenoprotein Glutathione Peroxidase 1 (GPX1) (AID 1845191); also: nearly all actives have a fitted effect of over 65% in size; also: potency is read from the fitted curve at half-maximal effect; as to activity, negative = inhibition: % is scaled to controls: 0 for no effect and ±100 for the full control effect
Glutathione peroxidase 1 (Homo sapiens), sequence (P07203 whole entry, looked up): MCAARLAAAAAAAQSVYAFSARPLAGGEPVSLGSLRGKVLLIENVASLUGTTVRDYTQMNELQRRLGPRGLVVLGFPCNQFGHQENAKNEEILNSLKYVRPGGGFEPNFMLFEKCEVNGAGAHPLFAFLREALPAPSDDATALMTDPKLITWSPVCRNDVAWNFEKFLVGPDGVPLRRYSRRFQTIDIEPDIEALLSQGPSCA
In short: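 GPX1 10 nM, GR 100 nM, GSH 1 mM, NADPH 0.5 mM, CHP 0.5 mM (final). 30-min cpd preincubation, RT. Ex340/Em450 read t=0, t=15 min.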

[2] = biological target: Phospholipid hydroperoxide glutathione peroxidase GPX4 (Homo sapiens) (UniProt P36969); experiment: Primary qHTS Assay for Inhibitors of Recombinant Selenoprotein Glutathione Peroxidase 4 (GPX4) (AID 1845192); also: nearly all actives have a fitted effect of over 65% in size; also: potency is read from the fitted curve at half-maximal effect; as to activity change, negative = inhibition: series mostly up to about 50 µM; % is scaled to controls: 0 for no effect and ±100 for the full control effect
Phospholipid hydroperoxide glutathione peroxidase GPX4 (Homo sapiens), sequence (P36969 whole entry, looked up): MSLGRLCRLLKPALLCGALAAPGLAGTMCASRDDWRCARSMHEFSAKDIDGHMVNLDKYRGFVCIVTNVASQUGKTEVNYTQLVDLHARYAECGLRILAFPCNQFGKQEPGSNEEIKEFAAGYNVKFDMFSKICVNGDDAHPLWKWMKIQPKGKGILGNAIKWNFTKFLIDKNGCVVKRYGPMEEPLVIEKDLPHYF
In short: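 qHTS, GR-coupled: GPX4 200 nM + cpd 30 min RT → GSH 1 mM, NADPH 0.5 mM, GR 100 nM → CHP 0.5 mM start; fluor 340/450 at t0 and t15 min; no-enzyme wells as control.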

[3] = biological target: Luciferin 4-monooxygenase (Photinus pyralis) (UniProt P08659); experiment: Primary firefly luciferase (FLuc) qHTS assay for identification of artifact compounds. (AID 1845220); also: nearly all actives have a fitted effect of over 60% in size;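 as to activity change, negative = inhibition: series mostly up to about 54 µM; plate controls were DMSO vehicle for no effect and no enzyme for full effect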
In short: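 In this counter-screen for luciferase artifacts, test compounds met substrate (10 uM each luciferin and ATP) before 10 nM enzyme started the reaction. Light output was measured 5 min later.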

[4] = Primary fluorescence-based thiol-reactive (MSTI) qHTS assay for identification of artifact compounds. (AID 1845221);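 also: series mostly up to about 54 µM; thiol-reactive compounds lower the probe fluorescence signal; nearly all actives have a fitted effect of over 65% in size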
In short: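 Curve-fitted percent inhibition (4-parameter Hill) derived from fluorescence, Ex 525/Em 598 nm, scaled with Acetyl-MSTI and MSTI; 1 h incubation at room temperature.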

[5] = system: Nanoluciferase (engineered Oplophorus gracilirostris luciferase); experiment: Primary Nanoluciferase (NLuc) qHTS assay for identification of artifact compounds. (AID 1845222);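 also: NLuc secreted into diluted conditioned medium of S16 cells; series mostly up to about 54 µM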
In short: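 Using secreted nanoluciferase in S16 culture medium (0.22 um filtered, 1:55 dilution), compounds were preincubated 15 min at RT. Signal was generated with Nano-Glo reagent (1:100) over 5 min.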

[6] = Primary redox qHTS assay for identification of artifact compounds. (AID 1845223);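 also: 0% = DMSO and 100% = reference compound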
In short: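 Redox-cycling detection via DTT (250 uM final) oxidation coupled to Amplex Red (25 uM)/HRP (250 mU/mL) in HBSS. 15 min preincubation plus 30 min after DTT, room temperature. Ex/Em 525/598 nm; 4-parameter Hill fit against DMSO and 10 uM DA3003.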

N#C/C(=C\c1ccc(O)c(O)c1)C(=O)NCc1ccccc1
inactive: Potency [1] | Potency [2]

Oc1cc(O)cc(/C=C/c2ccc(O)c(O)c2)c1
inactive: Potency [1] | Potency [2]

NC(=O)C(=O)O
inactive: Potency [1] | Potency [2]

O=C(O)CC1CC(c2ccccc2)=NO1 (stereo not given)
inactive: Potency [1] | Potency [2] | Potency [3] | outcome [4] | Potency [5] | outcome [6]

CNC(=O)[C@H]1O[C@@H](n2cnc3c(NCc4cccc(I)c4)ncnc32)[C@H](O)[C@@H]1O
inactive: Potency [1] | Potency [2]

[O-][n+]1ccccc1SSc1cccc[n+]1[O-]
inactive: Potency [1] | Potency [2]

Brc1cc2c(cc1[C@H]1Nc3ccccc3[C@H]3C=CC[C@H]31)OCO2
inactive: Potency [1] | Potency [2]

NC[C@@H]1O[C@H](C23CC4CC(CC(C4)C2)C3)Cc2c1ccc(O)c2O
inactive: Potency [1] | Potency [2]

Nc1cc(-c2ccncc2)c[nH]c1=O
inactive: Potency [1] | Potency [2]

O=C(Nc1cccc(C(=O)Nc2ccc(S(=O)(=O)O)c3cc(S(=O)(=O)O)cc(S(=O)(=O)O)c23)c1)Nc1cccc(C(=O)Nc2ccc(S(=O)(=O)O)c3cc(S(=O)(=O)O)cc(S(=O)(=O)O)c23)c1
inactive: Potency [1] | Potency [2]

COc1ccc(/C=C/c2nc(NCCCN(C)C)c3ccccc3n2)cc1
inactive: Potency [1] | Potency [2]

Cc1cn([C@H]2CC(N=[N+]=[N-])[C@@H](CO)O2)c(=O)[nH]c1=O (stereo not given in full)
inactive: Potency [1] | Potency [2]

CCOc1ccc2nc(S(N)(=O)=O)sc2c1
inactive: Potency [1] | Potency [2]

CNCC[C@H](Oc1ccc(C(F)(F)F)cc1)c1ccccc1
inactive: Potency [1] | Potency [2]

O=c1cc(-c2ccccc2)oc2c(O)c(O)ccc12
inactive: Potency [1] | Potency [2]

O=C(O)Cc1cccc(-c2cc(CCCCCCc3ccc(O[C@H]4O[C@H](CO)[C@@H](O)[C@H](O)[C@@H]4O)c(-c4cccc(CC(=O)O)c4)c3)ccc2O[C@H]2O[C@H](CO)[C@@H](O)[C@H](O)[C@@H]2O)c1
inactive: activity, negative = inhibition [1] -5.05% [at 0.4 µM] | activity change, negative = inhibition [2] -19% [at 0.409 µM] | outcome [3] inactive [at 0.464 µM] | activity change, negative = thiol reactive [4] 33.1% [at 0.461 µM] | activity, negative = inhibition [5] 3.7% [at 0.464 µM] | redox activity (% of DA3003) [6] 1.45% [at 0.461 µM]

CC(=O)SCC[N+](C)(C)C
inactive: Potency [1] | Potency [2]

Nc1ccn([C@@H]2O[C@H](CO)[C@@H](O)[C@@H]2O)c(=O)n1
inactive: Potency [1] | Potency [2]

CN(CCCOc1ccc(Cc2ccccc2)cc1)CCC(=O)O
inactive: Potency [1] | Potency [2] | Potency [3] | outcome [4] | Potency [5]

CN(C)C(N)=NCCC[C@H](N)C(=O)O
inactive: Potency [1] | Potency [2]

COC(=O)C1=C(C)NC(C)=C(C(=O)OC)C1c1cccc(NC(=O)NCCCN2CCC(c3cccc(OC)c3)CC2)c1
inactive: Potency [1] | Potency [2] | Potency [3] | outcome [4] | Potency [5] | outcome [6]

CSc1ccccc1N1CCN(CCCCCC(=O)NC2CCCc3ccccc32)CC1 (stereo not given)
inactive: Potency [1] | Potency [2]

Cn1ncc(S(=O)(=O)Cc2ccccc2)c(Br)c1=O
inactive: Potency [1] | Potency [2]

CCCOC(=O)c1ccc(O)cc1
inactive: Potency [1] | Potency [2]

C/C(=N\O)c1ccc(OCC(=O)N2CCCCC2)cc1
inactive: Potency [1] | Potency [2] | outcome [4] | Potency [5] | outcome [6]

C#CC1(O)CC[C@H]2[C@@H]3CCC4=CCCC[C@@H]4[C@H]3CC[C@@]21C (stereo not given in full)
inactive: Potency [2]

Fc1ccc2[nH]c(CN3CCN(c4ccccn4)CC3)cc2c1
inactive: Potency [1] | Potency [2] | Potency [3] | outcome [4] | Potency [5] | outcome [6]

CCN(CC)CCCCNc1ncc2cc(-c3c(Cl)cccc3Cl)c(NC(=O)NC(C)(C)C)nc2n1
inactive: Potency [3] | outcome [4] | Potency [5] | outcome [6]
active: Potency [1] 20.2 µM | Potency [2] 7.18 µM

CN1[C@@H]2CC[C@H]1CC(OC(c1ccccc1)c1ccccc1)C2 (stereo not given in full)
inactive: Potency [1] | Potency [2] | Potency [3] | outcome [4] | Potency [5] | outcome [6]

O=C(O)CCCC[C@@H]1CCSS1
inactive: Potency [2]

C=CC(C)=C[C@@]1(C)SC(=O)C(C)=C1O
inactive: Potency [2]

CC(=O)SCC(CC(=O)c1ccc(C)cc1)C(=O)O (stereo not given)
inactive: Potency [1] | Potency [2] | outcome [4] | Potency [5] | outcome [6]

CC(C(=O)O)c1ccc2c(c1)[nH]c1ccc(Cl)cc12 (stereo not given)
inactive: Potency [1] | Potency [2] | Potency [3] | outcome [4] | outcome [6]

CCNc1nc2c(ncn2[C@H]2C[C@H](O)[C@@H](CO)O2)c(=O)[nH]1
inactive: Potency [1] | Potency [2] | Potency [3] | outcome [4] | Potency [5] | outcome [6]

— PubChem BioAssay (NCATS)
